Results taken from PubChem BioAssay AID771 (SRMLSC, 2007).
The campaign covered roughly 3,300 compounds. About 55 (2%) were called active.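 The calls were made as follows: active = growth inhibition above 90%, meaning viable cell count by imaging cut by more than 90% versus vehicle controls; inactive = growth inhibition below 90%.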 The full list was thinned out, with actives kept by preference.

Test: HT29 colon tumor cell growth inhibition, primary screen, imaging, high content imaging, 48 h, CellTiter-Glo (AID 771);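 as to condensed nuclei: condensed means Hoechst nuclear area under control median minus 1.5 SD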
Settings: HCS imaging cell count, at 10 µM, stronger effect = higher value; for condensed nuclei: measured here: percent cells with condensed nuclei
[1] = measured here: ATP CellTiter-Glo viability inhibition

Structure (SMILES)	growth inhibition	growth inhibition [1] [%]	condensed nuclei [%]
CC1CN(C2CCN(C(=O)c3ccccc3)CC2)CC(C)O1 (stereo not given)	92.5% (active)	-44.3	3.65
O=c1/c(=C/c2ccccn2)sc2n1CN(c1ccccc1)CN=2	1.6% (inactive)	3.13	16.2
CCn1cc(C(=O)NCc2ccccn2)c(=O)c2cc(F)c(N3CCN(C)CC3)cc21	15.6% (inactive)	-1.75	2.93
OCCN1CCN(CCCN2c3ccccc3Sc3ccc(C(F)(F)F)cc32)CC1	99.7% (active)		57
CCN(CC)c1ccc2cc(-c3nnc(-c4ccncc4)o3)c(=O)oc2c1	100% (active)	-8.56	1.36
COc1cccc(NC(=O)CSC2=C(C#N)C(c3ccco3)C3=C(CCCC3=O)N2)c1 (stereo not given)	61% (inactive)	34.8	1.16
CN(C)CC(O)COc1ccc(-c2ccc(C#N)cc2)cc1 (stereo not given)	71.1% (inactive)	51.9	5.66
CCN1CCc2c(C#N)c(N3CCCCC3)nc(NCc3ccccc3)c2C1	-17.2% (inactive)	20.2	3.42
COc1cccc(-c2nc(N3CCN(Cc4ccccc4)CC3)c3ccccc3n2)c1O	-8.14% (inactive)	0.87	2.41
COc1ccc([C@@H]2Sc3ccccc3N(CCN(C)C)C(=O)[C@@H]2OC(C)=O)cc1	-4.52% (inactive)		2.39
CCOC(=O)CSc1nc(N(C)C)nc(N(C)C#N)n1	27.7% (inactive)	-19.8	1.4
CCc1ccc(NC(=O)CSC2=C(C#N)C(c3ccco3)C3=C(CCCC3=O)N2)cc1 (stereo not given)	86.5% (inactive)	58.1	11.8
COC(=O)c1cc(Br)c(=O)n(CCc2ccc(F)cc2)c1	43.4% (inactive)	17.2	1.12
CCOc1ccc(-c2nnc3sc(COc4ccccc4)nn23)cc1	41.5% (inactive)	-17	2.51
Clc1ccc2[nH]c3c(NCCCN4CCOCC4)ncnc3c2c1	97.5% (active)	90	33
CCCCCNC(=O)c1c(N)n(/N=C/c2ccco2)c2nc3ccccc3nc12	44.5% (inactive)	5.72	0.77
CC1=C(C(=O)Nc2ccccc2)C(c2ccncc2)C(C#N)=C(SCC(=O)NC(C)C)N1 (stereo not given)	38.7% (inactive)	0.29	1.77
CCOC(=O)C1=C(c2ccccc2)NC(SCC(=O)Nc2ccccc2C)=C(C#N)C1c1ccco1 (stereo not given)	91% (active)	75.3	11
CCN1CCc2c(C#N)c(NCc3ccccc3)nc(N(CC)CC)c2C1	-3.81% (inactive)	-0.65	2.33
COCc1cc(=O)[nH]c(Nc2nc3ccc(C)cc3o2)n1	93% (active)	69.7	0
N#CC1=C(SCC(=O)c2ccccc2)NC2=C(C(=O)CCC2)C1c1ccco1 (stereo not given)	94.2% (active)	71.1	25.7
CCCc1nnc(NC(=O)c2c(O)c3c([nH]c2=O)CCCC3)s1	-9.28% (inactive)	-32.6	7.28
C=CCNc1nc(NCc2ccccc2)c(C#N)c2c1CN(C)CC2	95.6% (active)	82.7	12.5
CCOC(=O)c1[nH]c2ccc(F)cc2c1N=C(C)N(CC)CC	-6.13% (inactive)	-22.6	2.07
CCCCOc1ccc(C)cc1CN(CCO)CCO	-4.82% (inactive)	1.6	1.37

Structure (SMILES)	growth inhibition	growth inhibition [1] [%]	condensed nuclei [%]
N#CC1(c2ccccc2)CCC(=NO)CC1 (stereo not given)	-54.8% (inactive)	-7.61	1.75
Cc1cc(CC(=O)O)c(C)cc1CC(=O)O	-42% (inactive)	-0.43	2.43
OC(CCN1CCCCC1)(c1ccccc1)C1CCCCC1 (stereo not given)	6.78% (inactive)		4.4
CCN(CC)c1ccc2cc(C(=O)Nc3ccccn3)c(=O)oc2c1	-58.4% (inactive)	-2.93	2.18
CN1CCN(CCC(=O)N2c3ccccc3Sc3ccc(Cl)cc32)CC1	55.5% (inactive)	-11.6	2.4
CC(C)C1Cc2c(C#N)c(N)sc(=S)c2CO1 (stereo not given)	-17.8% (inactive)	-10.1	3.02
COC(=O)c1[nH]c2cc(OC)ccc2c1NC(=O)CN1CCC(C(N)=O)CC1	49.4% (inactive)	-5.92	2.82
Cn1cccc1/C=N/n1cnnc1	13.3% (inactive)	0.83	11
COC(=O)c1[nH]c2cc(OC)ccc2c1NC(=O)CN1CCN(c2cccc(C)c2)C(C)C1 (stereo not given)	92.4% (active)	75.4	8.77
COc1cccc(N2CCN(c3ncnc4c3[nH]c3ccc(F)cc34)CC2C)c1 (stereo not given)	91.7% (active)	89.4	4.17
CCN(CC)CCNc1ncnc2c1[nH]c1ccc(OC)cc12	68.1% (inactive)	44	4.62
COCc1cc(=O)[nH]c(Nc2nc3ccccc3o2)n1	89.2% (inactive)	76.3	2.5
CCCc1nc(N2CCOCC2)c(C#N)c2c1CCCC2	24% (inactive)	6.89	0.7
C#CCSC1=C(C#N)C(c2cccs2)C(C(=O)OCC)=C(C)N1 (stereo not given)	-11.7% (inactive)	-5.67	1.95
CCN(CC)CCN1C(=O)C(=O)/C(=C(/O)c2c(C)[nH]c(C(=O)OC)c2C)C1c1ccccc1 (stereo not given)	29.2% (inactive)	26.4	11
CNCCCC12CCC(c3ccccc31)c1ccccc12	95% (active)		18.3
CCOc1ccc(C2/C(=C(/O)c3ccc(F)cc3)C(=O)C(=O)N2CCCN(C)C)cc1 (stereo not given)	28.1% (inactive)	-5.46	5.22
COc1ccc(C(C)=O)cc1CSCCC(=O)O	-39.8% (inactive)	-10.3	1.66
Cc1ccc2[nH]c3c(N4CCN(Cc5ccccc5)CC4)ncnc3c2c1	16% (inactive)	-1.83	2.02
O=C(O)CC(C(=O)N(c1ccccc1)c1ccccc1)N1CCOCC1 (stereo not given)	-4.04% (inactive)	-10.5	1.81
CCCOc1ccc(/C(O)=C2/C(=O)C(=O)N(CCN3CCOCC3)C2c2ccccc2)cc1 (stereo not given)	6.6% (inactive)	-7.42	3.56
COC(=O)c1[nH]c(C)c(/C(O)=C2\C(=O)C(=O)N(CCN3CCOCC3)C2c2ccccc2OC)c1C (stereo not given)	15.6% (inactive)	7.04	1.6
C=CCn1c(N)c(C(=O)OC(C)(C)C)c2nc3ccccc3nc21	56.4% (inactive)	24.8	2.73
Nc1ccc(Cl)cc1/C(=N/O)c1ccccc1	33.8% (inactive)	-14.5	3.59
O=C(O)c1ccc(C2CCCCC2)cn1	-17.2% (inactive)	-12.9	0.69

Structure (SMILES)	growth inhibition	growth inhibition [1] [%]	condensed nuclei [%]
CCOC(=O)C1=C(C)NC(SCC(=O)Nc2nc(C)cs2)=C(C#N)C1c1cccs1 (stereo not given)	95.4% (active)	77.6	11.1
CCC1CC2(C)NC(=O)c3c(sc4c3CC(C)(C)OC4)N2C1=O (stereo not given)	-1.91% (inactive)	-5.72	0.79
COc1cc(-c2nn3c(-c4cccnc4)nnc3s2)cc(OC)c1OC	-10.1% (inactive)	-33.4	3
CCCc1nnc(SCc2ccc(OCC)cc2)n1N	34.1% (inactive)	0.5	1.98
CC1(C)Cc2c(C#N)c(SCC(=O)c3ccccc3)nc(N3CCOCC3)c2CS1	83.5% (inactive)	76.7	17.6
CN1CCN(Cc2c(O)c(Cl)cc3c(-c4ccccc4)cc(=O)oc23)CC1	8.72% (inactive)	-6.84	1.6
NC(Cc1ccc(Oc2ccc(O)cc2)cc1)C(=O)O (stereo not given)	-13.8% (inactive)		5.21
COc1cccc(N2CCN(c3ncnc4c3[nH]c3ccccc34)CC2C)c1 (stereo not given)	89.8% (inactive)	62.2	5.36
Fc1ccc2[nH]c3c(N4CCN(C5CCCCC5)CC4)ncnc3c2c1	94% (active)	85.4	10.8
Cc1cc(=O)oc(C)c1C(=O)Nc1ccc2nsnc2c1	31.3% (inactive)	-17.1	3.08
Cc1ccc(NC(=O)c2cc(N3CCOCC3)nc3ccccc23)cc1	52% (inactive)	31.6	7.65
CCN1CCc2c(C#N)c(NCc3ccccc3)nc(NCCO)c2C1	-5.72% (inactive)	1.65	1.53
COC(=O)CSc1nc2sc3c(c2c(=O)n1C1CCCCC1)CCN(C)C3	31.7% (inactive)	-21.3	4.17
C=CCn1c(N)c(C(=O)Nc2ccccc2)c2nc3ccccc3nc21	90.9% (active)	90.8	18.1
COc1ccccc1Nc1ncnc2c1cnn2-c1cccc(C)c1	30.4% (inactive)	-0.29	2.98
COC(=O)c1ccc(C2NC(C(=O)O)CS2)cc1 (stereo not given)	16% (inactive)	-10.7	1.25
CC1CN(C2CCN(C(=O)COc3ccccc3)CC2)CC(C)O1 (stereo not given)	-1.5% (inactive)	-3.33	2.3
c1ccc2c(c1)[nH]c1c(N3CCSCC3)ncnc12	57.5% (inactive)	9.84	0.5
CCOC(=O)c1c(-c2cccs2)csc1NC(=O)CCCC(=O)O	5.6% (inactive)	4.31	1.96
CNC(=O)Nc1cccc(NC(=O)NC)n1	24.6% (inactive)	6.59	0.95
N#CC12CCCCC1CC1CCCCC1(C#N)N2Cc1cccnc1 (stereo not given)	20.9% (inactive)	-2.93	2.55
COC(=O)c1cc(Br)c(=O)n(Cc2ccco2)c1	48.5% (inactive)	-15.8	2.45
Cc1c(N=Cc2c(O)n(C3CCCCC3)c(=O)[nH]c2=O)c(=O)n(-c2ccccc2)n1C	-40.9% (inactive)	-6.25	2.12
O=C1[C@@H]2[C@H](C(=O)N1O)[C@H]1C=C[C@@H]2C1	1.8% (inactive)	-19.1	1.79
CSc1nc2sc3c(c2c(=O)[nH]1)CCC(C)C3 (stereo not given)	25.4% (inactive)	10.4	2.48
